# Data as given in PubChem BioAssay (NCI).
# This is part of a sample that, as a whole, favours compounds with a hit. Of some 79,000 tested, about 15% had one in any assay. A number with no mark means an inactive call. Active and inactive are the calls of the source. Cut-off read from the data, not from the text of the source: active = growth inhibition above about 70%; inactive = the rest.
# Assay: NCI Yeast Anticancer Drug Screen. Data for the sgs1 mgt1 strain (AID 161);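 note: 0% = growth of cultures given vehicle only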
# Conditions: S. cerevisiae sgs1 mgt1 strain, at 50.0 µM, active compounds read high
# Description: Growth inhibition of yeast strains with defined genetic alterations is measured as a screen for potential anti-cancer activity. Selected strains with alterations in DNA damage repair or cell cycle control were exposed to compounds and growth inhibition was measured relative to vehicle treated controls. The strain used in this assay is sgs1 mgt1
row,Structure (SMILES),growth inhibition
1,O=C1/C(=C/c2ccc3c(c2)OCO3)CC/C1=C\c1ccc2c(c1)OCO2,-19.7%
2,C=CCNC(=S)Nc1c(C)cc(C)cc1C,9.65%
3,O=[N+]([O-])c1ccc(F)cc1,2.3%
4,Cc1cc(Cl)c2c(c1)C(=O)C(C)C2.[Cu+2] (stereo not given),-18.8%
5,NCC1CCCCO1 (stereo not given),14.2%
6,COc1ccc(C2CC(c3c(C)nn(-c4ccccc4)c3-c3ccc(C)cc3O)=NN2c2ccccc2)cc1 (stereo not given),-11.1%
7,CN(C)c1ccc(C=Nc2ccc3c(c2)C(N2CCOCC2)c2ccccc2-3)cc1 (stereo not given),-38.1%
8,CCOc1ccc(N2C(C#N)c3ccccc3OC2c2ccccc2O)cc1 (stereo not given),18.6%
9,COc1ccc(C(O)C(O)(c2ccccc2)c2ccc(OC)cc2)cc1 (stereo not given),-6.3%
10,CCCOC(=O)/C=C(\Cl)C(=O)OCCC,0.65%
11,CC1=C(CO)C(=O)O[C@@H]([C@@H](C)[C@H]2CC[C@H]3[C@@H]4C[C@H]5O[C@]56[C@@H](O)C=CC(=O)[C@]6(C)[C@H]4CC[C@]23C)C1,86.5% (active)
12,[N-]=[N+]=Nc1ccc(S(=O)(=O)Oc2cc(OS(=O)(=O)c3ccc(N=[N+]=[N-])cc3)cc(OS(=O)(=O)c3ccc(N=[N+]=[N-])cc3)c2)cc1,10.6%
13,O=c1[nH]c2ccccc2nc1/C=C(\O)c1ccc([N+](=O)[O-])cc1,-21.6%
14,O=C(C(=NC12CC3CC(CC(C3)C1)C2)NNc1ccc([N+](=O)[O-])cc1[N+](=O)[O-])C(Br)C(=O)c1ccccc1 (stereo not given),56.2%
15,c1ccc(CC[n+]2ccncc2)cc1,-8.4%
16,O=C(O)C1CCCCN1/N=C/c1cccc([N+](=O)[O-])c1 (stereo not given),22%
17,Cc1ccc(S(=O)(=O)N/N=C(\C(=N/OCc2ccccc2)c2ccccc2)c2ccccc2)cc1,27.6%
18,Clc1nc(Cl)c2ncn(C3CCCCO3)c2n1 (stereo not given),5.05%
19,CCOC(=O)CCC(NC(=O)c1ccc(Nc2nc3ccccc3nc2-c2cccs2)cc1)C(=O)OCC (stereo not given),20.1%
20,CC(C(=O)O)n1c(=O)ssc1=O (stereo not given),1.3%

row,Structure (SMILES),growth inhibition
1,CC12CCC3c4ccc(O)cc4CCC3C1CC(OC1OC(C(=O)O)C(O)C(O)C1O)C2O (stereo not given),13.5%
2,N=c1ccccn1CC(O)COc1ccccc1 (stereo not given),-1.6%
3,O=C(O)/C=C/C=C/c1ccccc1,49.9%
4,Cc1cc2ncn(CO)c2cc1C,18.8%
5,O=C1/C(=C/c2ccccc2)CN(C(=O)/C=C/c2ccccc2)C/C1=C\c1ccccc1,-52%
6,Nc1ccc(F)cc1,-15.4%
7,CC(=O)c1cccc(OC(=O)c2ccccc2)c1,35%
8,COc1ccc(CCl)c(C)c1OC,18.9%
9,CCOC(=O)c1ccc(N=c2sc3ccccc3nc2Nc2ccc(C(=O)OCC)cc2)cc1,-2.05%
10,CCN(CC)C1Oc2cc3c(cc2C(c2cc(OC)c(O)c(OC)c2)C1C)OCO3 (stereo not given),-7.7%
11,O=C(O)c1nc(Cl)c(Cl)[nH]c1=O,8.6%
12,C/C(CC(=O)Nc1ccc(Cl)c(Cl)c1)=N/NC(=O)C[n+]1ccccc1,7.45%
13,CN(C)c1ccc2c(c1)C(O)c1ccccc1-2 (stereo not given),1.1%
14,COc1cc(-c2cc(=O)c3c(O)c(OC)c(OC)cc3o2)ccc1O,-28.5%
15,CCOC(=O)C1=C(C(=O)c2ccc(OC)cc2)C(c2cccc([N+](=O)[O-])c2)C(C(=O)c2ccc(OC)cc2)=C(C(=O)OCC)N1,-2.5%
16,CCCCCC(C)(O)CCC (stereo not given),3.65%
17,CC1=NN(c2ccccc2)C(=O)C1=C1SCCCS1,10.6%
18,O=[N+]([O-])c1ccc(CSc2ncnc3c2ncn3C2OC(CO)C(O)C2O)cc1 (stereo not given),9.5%
19,OCCN1CCN(C2=Nc3cccnc3Nc3cscc32)CC1,-22.6%
20,O=C(Nc1cccc(Cl)c1)c1cc2cc(N=Nc3ccc(Br)cc3)ccc2oc1=O,27%
